Measured values as given in PubChem BioAssay AID1259313 (Sanford-Burnham Center for Chemical Genomics, 2017).
The campaign covered roughly 340,000 compounds. About 8,500 (2.5%) were called active. Shown is part of a subset that was picked to be rich in actives. Values without a mark were called inactive.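 Rule for the calls: active = melting temperature shift of at least 10% of the positive control shift, at one fixed dose; inactive = the rest.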

test system: Glutamate receptor ionotropic, NMDA 3A (GRIN3A) ligand-binding domain; experiment: binders of NR3A ligand-binding domain, primary screen, biophysical, differential scanning fluorimetry, uHTS (AID 1259313); details: NR3A LBD differential scanning fluorimetry, at 25 µM, active compounds read high, 0% = protein alone, 100% = glycine-bound protein

| SMILES | Tm shift relative to glycine control |
| --- | --- |
| CC(C)(C)C(=O)Nc1ccc(-c2cn3cccnc3n2)cc1 | -0.98% |
| Cc1n[nH]c(=O)c2c(NC(=O)COC(=O)c3ncc(Cl)c(Cl)c3Cl)oc(C)c12 | 4.91% |
| O=C(Nc1ccc(C2CC2(Cl)Cl)cc1)c1cccc([N+](=O)[O-])c1 (centres undefined) | -0.36% |
| O=C(Nc1nc2ccccc2s1)c1ccc2c(c1)OCO2 | 12.1% (active) |
| O=C(CN1CCN(S(=O)(=O)c2ccc(Cl)s2)CC1)NCc1ccc(Cl)cc1 | -1.27% |
| Cc1ccc(-c2c3c(=O)n(C)c(=O)n(C)c3cn2-n2cnnc2)cc1 | -0.82% |
| O=C1NN(c2ccccc2)C(=O)/C1=C/c1ccc(-c2cccc(C(=O)O)c2)o1 | -14.4% |
| CCCCn1c(N)c(N(CC(C)C)C(=O)CN(C)S(=O)(=O)c2ccc(F)cc2)c(=O)[nH]c1=O | -1.73% |
| CC1Cc2ccccc2N1CC(=O)Nc1ccc(S(N)(=O)=O)cc1 (centres undefined) | 6.2% |
| NC(=O)Nc1ccccc1C(=O)NCCc1ccccc1 | -3.04% |
| Cc1cc(C)cc(NC(=O)CSc2ccccc2)c1 | 0.84% |
| CCN(CC)Cc1c(C(=O)OC)nnn1-c1nonc1N | -0.56% |
| O=C1C=C(NCCNc2c(F)c(F)c(CO)c(F)c2F)CCC1 | -8.05% |
| CCN(c1ccccc1)S(=O)(=O)c1cccc(C(=O)NCc2ccccc2CN2CCOCC2)c1 | 2.34% |
| N#CC1=C(N)Oc2cc(N)ccc2C1c1ccccc1 (centres undefined) | -2.17% |
| Cc1ccc(Oc2cnn(-c3ccccc3)c(=O)c2Br)cc1 | -1.23% |
| Cc1noc(C)c1S(=O)(=O)NCCc1ccc(S(N)(=O)=O)cc1 | 5.94% |
| CC(C)=CCc1c(O)c(CC=C(C)C)c2occ(-c3ccc(O)cc3)c(=O)c2c1O | 31.4% (active) |
| COc1ccc(S(=O)(=O)Nc2ccc(O)c(Sc3nc4ccccc4s3)c2)cc1 | 11.6% (active) |
| Oc1c(Br)cc(/C=N/NC(=S)NCC2CCCO2)cc1Br (centres undefined) | 1.71% |
| CCOC(=O)Cc1csc(NC(=O)COc2ccc3c(C)cc(=O)oc3c2)n1 | -1.92% |
| CC(=O)Nc1ccc(CN2CCC(Oc3ccc(C(=O)N4CCCC4)cc3)CC2)cc1 | 0.37% |
| Brc1ccc(-c2csc(N/N=C/c3cccnc3)n2)cc1 | 3.34% |
| O=C(Nc1ccccc1)c1ccc2nsnc2c1 | 1.64% |

| SMILES | Tm shift relative to glycine control |
| --- | --- |
| N#CC1=C(N)Oc2cc(O)ccc2C1C1CCCCC1 (centres undefined) | 12% (active) |
| NC(=O)c1c(Nc2nc3c(F)cccc3s2)sc2c1CCCC2 | 10.8% (active) |
| COCCCNC(=S)N(Cc1ccccc1)Cc1ccc(F)cc1 | 0.84% |
| CCN(CC)C(=O)CSC(Nc1cccc(F)c1)=C(C#N)C#N | 11.7% (active) |
| COc1cc(NC(=O)c2[nH]cnc2C(N)=O)cc(C(=O)Nc2cccc(C(F)(F)F)c2)c1 | 14.8% (active) |
| O=C(CC(c1ccccc1)c1ccccc1)NCC(O)c1ccc([N+](=O)[O-])cc1 (centres undefined) | -6.68% |
| COc1ccc(S(=O)(=O)N2CCCCC2)cc1NC(=O)c1cc([N+](=O)[O-])ccc1N1CCOCC1 | -1.87% |
| Cc1cc(=O)oc2c1ccc1ccccc12 | 0.49% |
| O=C(N/N=C/c1ccccn1)c1ccc(S(=O)(=O)N2CCCCCC2)cc1 | -1.75% |
| CCc1cccc(NC(=O)CCNS(=O)(=O)c2cccc3nonc23)c1 | -1.5% |
| CCOc1ccc(C(=O)Nc2c3c(nn2-c2ccccc2)CS(=O)(=O)C3)cc1 | -0.47% |
| O=C(NNc1ccccc1Cl)C(O)(c1cccc(C(F)(F)F)c1)c1cccc(C(F)(F)F)c1 | 27.5% (active) |
| Cc1ccc(NC(=O)c2cccs2)cc1S(=O)(=O)N(C)C | -5.63% |
| COc1ccccc1CNC(=O)CNC(=O)c1cn(-c2ccccc2OC)c(=O)c2ccccc12 | -0.54% |
| O=C(CSCc1ccc([N+](=O)[O-])cc1)Nc1cccc(C(=O)Nc2ccccc2C(=O)O)c1 | 11.3% (active) |
| CN(C)S(=O)(=O)Oc1ccccc1C(=O)Nc1ccccc1Cl | -0.92% |
| Cc1cc(NC(=O)COc2ccc([N+](=O)[O-])cc2)no1 | 1.03% |
| CSc1nc2ccc(NC(=O)c3c(F)cccc3F)cc2s1 | 3.67% |
| O=C(NNC(=O)c1ccc2ccccc2c1)c1ccc(Cl)cc1 | -1.56% |
| COc1ccc(-c2csc3ncnc(N4CCN(S(=O)(=O)c5ccccc5C#N)CC4)c23)cc1 | -2.57% |
| CC(C)(C)C(=O)Nc1ccc(C(=O)N/N=C/c2ccccc2OC(=O)c2ccc(Cl)cc2Cl)cc1 | 2.16% |
| CCNS(=O)(=O)c1ccc(NC(=O)Nc2cccc(OC)c2)cc1 | 29.6% (active) |
| CC(Oc1cccc(NC(=O)c2cccs2)c1)C(=O)c1ccccc1 (centres undefined) | -12.8% |
| COc1cc(NC(=O)CCNC(=O)Cn2ccc3ccccc3c2=O)cc(OC)c1OC | 1.09% |

| SMILES | Tm shift relative to glycine control |
| --- | --- |
| COc1ccc(/C=N/NC(=O)c2ccncc2)cc1CN1CCCc2ccccc21 | -8.86% |
| CCc1nonc1NC(=O)c1oc2ccc(Cl)cc2c1C | -0.44% |
| O=C(O)/C=C/c1ccc(OCCCF)cc1 | -1.35% |
| COc1cc(CNC2CCCCC2)c(Br)cc1OC1CCCC1 | -0.72% |
| COc1ccccc1CNC(=O)C1CCN(S(=O)(=O)c2ccc3c(c2)OCCO3)CC1 | 6.45% |
| CCc1cccc(NC(=O)COC(=O)C2CCN(c3ccc(C(F)(F)F)cn3)CC2)c1 | 12.6% (active) |
| CC1CC(C)CN(CCC(=O)Nc2ccc3c(c2)CCC3)C1 (centres undefined) | 2.54% |
| Cc1cc(Cl)ccc1OCCCC(=O)Nc1cccc(-n2cnnn2)c1 | 4.11% |
| O=C1CN(C(=O)CN2C(=O)NC3(CCCCC3)C2=O)c2ccccc2N1 | -0.31% |
| COc1ccc(NC(=O)c2ccccc2CC[N+](=O)[O-])cc1 | 1.34% |
| CCN1CCN(c2nc(Nc3cc(OC)ccc3OC)nc(Nc3cc(OC)ccc3OC)n2)CC1 | -2.4% |
| O=C(NCc1ccccc1)[C@H]1C[C@@H]1[C@H](NP(=O)(c1ccccc1)c1ccccc1)c1ccccc1 | -1.54% |
| O=C1c2ccccc2C(O)N1Cc1ccccc1 (centres undefined) | 0.38% |
| Fc1c(F)c(C(F)(F)F)c(F)c(F)c1N1CCN(c2ccc3nnc(C(F)(F)F)n3n2)CC1 | 33.4% (active) |
| O=C(NCC1(N2CCCCC2)CCCCC1)c1cccc(S(=O)(=O)Nc2ccccc2Cl)c1 | -0.85% |
| O=C(O)C1CCN1C1CCCCC1 (centres undefined) | -1.21% |
| O=C(COC(=O)c1ccccc1)Nc1ccccc1Sc1ccccc1 | 5.64% |
| CCOC(=O)c1c(-c2ccccc2)oc2ccc(OCC(=O)NN)cc12 | 0.51% |
| Cc1nc2cc(NC(=O)Nc3cccc(F)c3)ccc2n1C | -0.72% |
| Cc1c(Cl)c([N+](=O)[O-])nn1CC(=O)NCCCN1CCOCC1 | -0.8% |
| COc1ccc(CN2CCNC(=O)C2CC(=O)N(C)Cc2ccccn2)cc1OC (centres undefined) | 2.19% |
| O=C(NCc1cccs1)c1ccc2c(c1)ncn2C1CCCC1 | -0.09% |
| c1ccc(-c2c[nH]c(-c3ccccc3)c2)cc1 | 17.4% (active) |
| Cc1ccc(NC(=O)Nc2ccccc2)c(Br)c1 | -0.75% |

| SMILES | Tm shift relative to glycine control |
| --- | --- |
| O=C(Nc1ccnc(-c2ccncc2)n1)c1cccs1 | -0.64% |
| N#C/C(=C\c1ccccc1)c1n[nH]c(Cn2cncn2)n1 | -0.2% |
| Cc1cc(NC(=O)CN2C(=O)NC(CCc3ccccc3)C2=O)no1 (centres undefined) | 0% |
| Cc1cccc(/C=N/NC(=O)CNc2cccc3ccccc23)n1 | 4.98% |
| CCOc1ccc2nc(/N=C/c3nc(-c4ccccc4)oc3O)sc2c1 | 38% (active) |
| Cc1ccc(C(C(=O)NC2CCCCC2)N(C(=O)c2csnn2)C2CC2)o1 (centres undefined) | -0.78% |
| Cc1nn(C)c(Cl)c1CN1CCC(Oc2ccc(C(=O)N3CCCC3)cc2)CC1 | 12.6% (active) |
| O=C(O)CCCC(=O)Nc1ccccc1-n1ccnc1 | -2.48% |
| Cc1ccccc1N1CC(C(=O)Nc2ccc(S(=O)(=O)N3CCCC3)cc2)CC1=O (centres undefined) | -1.31% |
| O=C(Cn1cc(/C=N/NC(=O)c2cccc(C(F)(F)F)c2)c2ccccc21)Nc1ccc(F)cc1 | 15.8% (active) |
| COc1ccc(/C=N/Nc2nc(-c3ccc(C)cc3)c(C#N)c(=O)[nH]2)cc1 | -2.83% |
| COc1cc(OC)c(C(=O)NNC(=O)c2ccc(NS(=O)(=O)c3cccs3)cc2)cc1OC | 0.08% |
| Cc1ccc(C)c(NC(=S)NNC(=O)c2csc(C)c2)c1 | 1.94% |
| COCC(C)OC(=O)c1c(N)n(CCCN2CCOCC2)c2nc3ccccc3nc12 (centres undefined) | -0.69% |
| Cc1ccc(C(=O)/C=C/Nc2ccc(S(=O)(=O)Nc3onc(C)c3C)cc2)cc1 | -6.78% |
| Cc1cc(Cl)ccc1C(=O)C1CCCN(C(=O)CCN2CCCO2)C1 (centres undefined) | -1.36% |
| Cc1c(S(=O)(=O)NC(C)c2ccccc2)c(=O)n(C)c(=O)n1C (centres undefined) | -6.52% |
| CCOC(=O)c1ccc(NC(=O)c2c(NCc3ccccc3)[nH]c(=O)[nH]c2=O)cc1 | 14.9% (active) |
| O=C(NCCN1C(=O)C2C3C=CC(C3)C2C1=O)Nc1ccccn1 (centres undefined) | -0.55% |
| CCCn1c(=O)c2c(C(F)(F)F)cc(-c3cccs3)nc2n(CCC)c1=O | 0.77% |
| Cc1cc(F)ccc1NC(=S)NCCc1ccccc1 | -1.3% |
| CC12CCC(C(=O)N(c3cccc(Cl)c3)C1=O)C2(C)C (centres undefined) | 18.6% (active) |
